Results as given in PubChem BioAssay AID1159580 (chemical genetic matrix, 2015).
Among all 5,500 compounds or so, about 2,000 (36%) were called active. Another 18% or so got no clear call; they are omitted. No stated cut-off is given here; in the data, active means normalized growth mostly below about 0.91 (no sharp cut-off); inconclusive means no clear call, values can overlap the other calls; inactive means mostly above about 0.92. Some of the results follow.

Assay: chemical genetic growth profiling, strain panel (AID 1159580);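 further: tested at 20 µM; growth read once vehicle control cultures reached saturation at 30 °C; 1 = growth at the plate median or of vehicle wells; lower values mean less growth of the strain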
Settings: growth OD

Measured: normalized growth

O=c1cc(-c2ccccc2)oc2c(O)c(O)ccc12
active: S. cerevisiae deletion strains, locus YKR001C, strain vps1, active compounds read low 0.89 | S. cerevisiae deletion strains, locus YLR039C, strain RIC1, active compounds read low 0.499 | S. cerevisiae deletion strains, locus YLR262C, strain YPT6 (second series), active compounds read low 0.661 | S. cerevisiae deletion strains, locus YLR262C, strain YPT6, active compounds read low 0.593 | S. cerevisiae deletion strains, locus YLR268W, strain sec22, active compounds read low 0.768 | S. cerevisiae deletion strains, locus YLR342W, strain FKS1 (second series), active compounds read low 0.764 | S. cerevisiae deletion strains, locus YLR371W, strain rom2, active compounds read low 0.848 | S. cerevisiae deletion strains, locus YLR418C, strain cdc73, active compounds read low 0.789 | S. cerevisiae deletion strains, locus YOR106W, strain vam3, active compounds read low 0.853 | S. cerevisiae strains, strain wild type, active compounds read low 0.834
inactive: S. cerevisiae deletion strains, locus YJR066W, strain TOR1, active compounds read low 0.985 | S. cerevisiae deletion strains, locus YJR075W, strain HOC1, active compounds read low 1.01 | S. cerevisiae deletion strains, locus YKL009W, strain mrt4, active compounds read low 0.96 | S. cerevisiae deletion strains, locus YKL068W, active compounds read low 0.976 | S. cerevisiae deletion strains, locus YKL085W, strain MDH1 (second series), active compounds read low 0.986 | S. cerevisiae deletion strains, locus YKL085W, strain MDH1, active compounds read low 0.986 | S. cerevisiae deletion strains, locus YKL160W, strain elf1, active compounds read low 0.986 | S. cerevisiae deletion strains, locus YKR026C, strain gcn3, active compounds read low 0.993 | S. cerevisiae deletion strains, locus YKR091W, strain srl3, active compounds read low 0.995 | S. cerevisiae deletion strains, locus YLL001W, strain dnm1, active compounds read low 0.984 | S. cerevisiae deletion strains, locus YLL026W, active compounds read low 1 | S. cerevisiae deletion strains, locus YLL041C, strain sdh2, active compounds read low 0.987 | S. cerevisiae deletion strains, locus YLR027C, strain aat2, active compounds read low 0.999 | S. cerevisiae deletion strains, locus YLR058C, strain SHM2, active compounds read low 0.938 | S. cerevisiae deletion strains, locus YLR102C, strain apc9, active compounds read low 0.99 | S. cerevisiae deletion strains, locus YLR113W, strain HOG1, active compounds read low 1.01 | S. cerevisiae deletion strains, locus YLR221C, strain rsa3, active compounds read low 0.994 | S. cerevisiae deletion strains, locus YLR258W, strain gsy2, active compounds read low 0.987 | S. cerevisiae deletion strains, locus YLR320W, strain mms22, active compounds read low 1.01 | S. cerevisiae deletion strains, locus YLR330W, strain CHS5, active compounds read low 0.985 | S. cerevisiae deletion strains, locus YLR342W, strain FKS1, active compounds read low 0.987 | S. cerevisiae deletion strains, locus YLR357W, strain rsc2, active compounds read low 0.914 | S. cerevisiae deletion strains, locus YLR370C, strain arc18, active compounds read low 0.99 | S. cerevisiae deletion strains, locus YLR384C, strain iki3, active compounds read low 0.989 | S. cerevisiae deletion strains, locus YML016C, strain PPZ1, active compounds read low 0.952 | S. cerevisiae deletion strains, locus YML032C, strain rad52, active compounds read low 1.01 | S. cerevisiae deletion strains, locus YML120C, strain ndi1, active compounds read low 0.973 | S. cerevisiae deletion strains, locus YML124C, strain tub3, active compounds read low 0.999 | S. cerevisiae deletion strains, locus YMR058W, strain fet3, active compounds read low 0.966 | S. cerevisiae deletion strains, locus YMR078C, strain ctf18, active compounds read low 0.961 | S. cerevisiae deletion strains, locus YMR125W, strain sto1, active compounds read low 0.984 | S. cerevisiae deletion strains, locus YMR129W, active compounds read low 0.989 | S. cerevisiae deletion strains, locus YMR205C, strain PFK2, active compounds read low 1 | S. cerevisiae deletion strains, locus YMR223W, strain ubp8, active compounds read low 0.953 | S. cerevisiae deletion strains, locus YMR231W, strain pep5, active compounds read low 0.968 | S. cerevisiae deletion strains, locus YMR307W, strain GAS1, active compounds read low 0.709 | S. cerevisiae deletion strains, locus YNL067W, strain RPL9B, active compounds read low 0.955 | S. cerevisiae deletion strains, locus YNL071W, strain lat1, active compounds read low 0.985 | S. cerevisiae deletion strains, locus YNL153C, strain GIM3, active compounds read low 0.988 | S. cerevisiae deletion strains, locus YNL183C, strain NPR1, active compounds read low 1.01 | S. cerevisiae deletion strains, locus YNL209W, strain ssb2, active compounds read low 0.979 | S. cerevisiae deletion strains, locus YNL233W, strain BNI4, active compounds read low 0.922 | S. cerevisiae deletion strains, locus YNL248C, strain rpa49, active compounds read low 0.982 | S. cerevisiae deletion strains, locus YNL250W, strain rad50, active compounds read low 0.966 | S. cerevisiae deletion strains, locus YNL271C, strain bni1, active compounds read low 0.972 | S. cerevisiae deletion strains, locus YNL298W, strain CLA4, active compounds read low 0.972 | S. cerevisiae deletion strains, locus YNL307C, strain MCK1, active compounds read low 0.982 | S. cerevisiae deletion strains, locus YNL322C, strain KRE1 (second series), active compounds read low 0.993 | S. cerevisiae deletion strains, locus YNR049C, strain mso1, active compounds read low 0.993 | S. cerevisiae deletion strains, locus YNR052C, strain pop2, active compounds read low 0.916 | S. cerevisiae deletion strains, locus YOL006C, strain TOP1, active compounds read low 0.545 | S. cerevisiae deletion strains, locus YOL012C, strain htz1 0.521 | S. cerevisiae deletion strains, locus YOL147C, strain pex11, active compounds read low 0.977 | S. cerevisiae deletion strains, locus YOR001W, strain rrp6, active compounds read low 0.972 | S. cerevisiae deletion strains, locus YOR061W, strain CKA2, active compounds read low 0.921 | S. cerevisiae deletion strains, locus YOR069W, strain VPS5, active compounds read low 0.971 | S. cerevisiae deletion strains, locus YOR070C, strain gyp1, active compounds read low 0.982 | S. cerevisiae deletion strains, locus YOR080W, strain dia2, active compounds read low 0.996 | S. cerevisiae deletion strains, locus YOR083W, strain WHI5, active compounds read low 0.968 | S. cerevisiae deletion strains, locus YOR136W, strain idh2, active compounds read low 0.962 | S. cerevisiae deletion strains, locus YOR144C, strain elg1, active compounds read low 0.986 | S. cerevisiae deletion strains, locus YOR184W, strain ser1, active compounds read low 0.927 | S. cerevisiae deletion strains, locus YOR231W, strain MKK1, active compounds read low 1.06 | S. cerevisiae deletion strains, locus YOR265W, strain rbl2, active compounds read low 0.983 | S. cerevisiae deletion strains, locus YOR270C, strain vph1, active compounds read low 0.936 | S. cerevisiae deletion strains, locus YOR290C, strain snf2, active compounds read low 0.987 | S. cerevisiae deletion strains, locus YOR316C, strain cot1, active compounds read low 0.987 | S. cerevisiae deletion strains, locus YPL051W, strain arl3, active compounds read low 0.983 | S. cerevisiae deletion strains, locus YPL078C, strain atp4, active compounds read low 0.989 | S. cerevisiae deletion strains, locus YPL106C, strain sse1, active compounds read low 0.88 | S. cerevisiae deletion strains, locus YPL240C, strain hsp82, active compounds read low 0.975 | S. cerevisiae deletion strains, locus YPL241C, strain CIN2, active compounds read low 0.987 | S. cerevisiae deletion strains, locus YPL256C, strain CLN2, active compounds read low 1.06 | S. cerevisiae deletion strains, locus YPR119W, strain clb2, active compounds read low 0.991 | S. cerevisiae deletion strains, locus YPR141C, strain kar3, active compounds read low 0.974 | S. cerevisiae deletion strains, locus YPR163C, strain tif3, active compounds read low 0.987 | S. cerevisiae deletion strains, locus YPR167C, strain met16, active compounds read low 0.993 | S. cerevisiae deletion strains, strain wtn01, active compounds read low 0.903
